From PubChem
The list is not random: actives were taken first. Their share in the collection is about 3.1%.
VDR inh: Inhibitors of the vitamin D receptor (VDR): qHTS; Vitamin D3 receptor (Homo sapiens), P11473; VDR-SRC2-3 peptide fluorescence polarization, 2 h; Potency, µM, for inactives: max response, negative = inhibition, usual class: inhibitors; hit rate 0.93% among 400,000; AID 504847, 2011; also: potency is read from the fitted curve at half-maximal effect; % is scaled to controls: 0 for no effect and ±100 for the full control effect
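Measured by FP: displacement of SRC2-3 coactivator peptide from VDR by library compounds, following a two-hour ambient incubation.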
Vif-A3G inh: qHTS for Inhibitors of Vif-A3G Interactions: qHTS; DNA dC->dU-editing enzyme APOBEC-3G (Homo sapiens), Q9HC16; HeLa A3G-eYFP + Vif (tagged APOBEC3G with the HIV-1 protein that degrades it), YFP fluorescence, overnight; Potency, µM (series often up to 46.1 µM), for inactives: top-dose activity, negative = active, hits mostly inhibitors; hit rate 0.076% among 410,000; AID 602310, 2012; also: potency is read from the fitted curve at half-maximal effect; % is scaled to controls: 0 for no effect and ±100 for the full control effect; nearly all actives have a fitted effect of over 60% in size
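HeLa cells stably expressing Vif and C-terminally eYFP-tagged A3G, seeded overnight at 37 deg C, then exposed to compound by pintool overnight at 37 deg C. Rise in yellow fluorescence (Ex 488/Em 500-530, Acumen) marks blocked Vif-driven A3G degradation.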
PLK1 PBD block: qHTS for Inhibitors of PLK1-PDB (polo-like kinase 1 - polo-box domain): Primary Screen | Serine/threonine-protein kinase PLK1 (Homo sapiens), P53350 | Plk1 PBD binding of FITC phosphopeptide, fluorescence polarization | Potency, µM, for inactives: max response, negative = inhibition, actives largely listed as inhibitors | hit rate 2.8% among 360,000; also: potency is read from the fitted curve at half-maximal effect; series mostly up to about 57 µM; % is scaled to controls: 0 for no effect and ±100 for the full control effect; nearly all actives have a fitted effect of over 65% in size
Target sequence (P53350 whole entry, looked up, the tested form may be a part): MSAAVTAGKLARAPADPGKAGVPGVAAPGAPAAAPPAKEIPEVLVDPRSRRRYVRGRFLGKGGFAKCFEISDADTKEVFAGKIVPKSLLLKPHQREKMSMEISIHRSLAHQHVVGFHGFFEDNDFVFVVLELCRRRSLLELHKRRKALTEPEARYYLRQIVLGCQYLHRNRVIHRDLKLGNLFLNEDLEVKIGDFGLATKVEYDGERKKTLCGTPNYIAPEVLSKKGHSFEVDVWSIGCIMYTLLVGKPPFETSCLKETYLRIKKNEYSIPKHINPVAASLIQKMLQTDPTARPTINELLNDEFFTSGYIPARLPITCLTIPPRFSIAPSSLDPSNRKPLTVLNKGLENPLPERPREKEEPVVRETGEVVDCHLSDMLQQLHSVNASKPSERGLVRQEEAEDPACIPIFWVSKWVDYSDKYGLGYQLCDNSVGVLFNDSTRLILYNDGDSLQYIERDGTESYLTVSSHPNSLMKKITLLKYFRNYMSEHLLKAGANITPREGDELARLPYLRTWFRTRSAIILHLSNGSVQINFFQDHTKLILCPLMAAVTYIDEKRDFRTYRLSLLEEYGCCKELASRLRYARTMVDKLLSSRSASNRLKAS
Vif-A3F inh: qHTS for Inhibitors of Vif-A3F Interactions: qHTS; Potency, µM (titrated, usually from 46.1 µM), for the others: top-dose activity, negative = active; AID 602313, 2012; HeLa A3F-eYFP + Vif (tagged APOBEC3F with the HIV-1 protein that degrades it), YFP fluorescence increase; hit rate 0.2% among 390,000; also: potency is read from the fitted curve at half-maximal effect; % of control where 0% means no effect; nearly all actives have a fitted effect of over 65% in size
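Fluorescence increase (Ex 488/Em 500-530) after overnight compound treatment at 37 deg C flags inhibition of Vif-driven A3F-eYFP loss in stable HeLa A3F-eYFP/Vif cells seeded overnight beforehand.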
TSHR antag: Antagonists of the Thyroid Stimulating Hormone Receptor: HTS campaign; Thyrotropin receptor (Homo sapiens), P16473; TSHR-expressing cells, TSH-stimulated cAMP HTRF, 2 h; stronger effect = lower value; activity change, negative = inhibition, % at 11.5 µM; hit rate 0.2% among 330,000; AID 504810, 2011;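 active = activity change below a set negative limit, meaning inhibition stronger than a set level, cut at about -70% in these data; inconclusive = activity change between two set negative limits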; also: % is scaled to controls: 0 for no effect and ±100 for the full control effect
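Antagonism was scored as loss of TSH-driven cAMP in TSHR cells, stimulated with 4nM TSH (EC80) for 2 hours at 37 deg C and detected by homogeneous HTRF competition immunoassay.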
VDR inh confirm: qHTS for Inhibitors of the vitamin D receptor (VDR): Hit Validation in Primary Screen; shares compounds with VDR inh; VDR-coactivator inhibition assay, qHTS confirmation; Potency, µM, actives largely listed as inhibitors; hit rate 89% among 840; also: potency is read from the fitted curve at half-maximal effect
VDR FP: qHTS for Inhibitors of the vitamin D receptor (VDR): Hit Validation using a Fluorescein Assay | shares compounds with VDR inh | VDR-coactivator binding, fluorescein fluorescence polarization | Potency, µM (highest dose often 57.1 µM), for the others: at the top dose activity change, negative = inhibition, actives largely listed as inhibitors | hit rate 48% among 840; also: potency is read from the fitted curve at half-maximal effect
VDR bla reporter: qHTS for Inhibitors of the vitamin D receptor (VDR): Hit Validation using a Beta-Lactamase Assay; Potency, µM (series often up to 46.1 µM), for inactives: top-dose activity change, negative = inhibition, actives largely listed as inhibitors; shares compounds with VDR inh; AID 602202, 2012; hit rate 23% among 840; VDR beta-lactamase reporter cells, FRET ratio; cells co-treated with VDR agonist LG190178; also: potency is read from the fitted curve at half-maximal effect; % is scaled to controls: 0 for no effect and ±100 for the full control effect
VDR viability: qHTS for Inhibitors of the vitamin D receptor (VDR): Hit Validation using a Cytotoxicity Assay; Potency, µM (doses to about 48.3 µM), for inactives: top-dose activity change, negative = cytotoxicity, actives largely listed as cytotoxic; cytotoxicity counter-screen, cell viability, qHTS; shares compounds with VDR inh; AID 602204, 2012; hit rate 18% among 840;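 also: potency is read from the fitted curve at half-maximal effect; plate controls were DMSO for no effect and high-concentration cycloheximide for full effect; nearly all actives have a fitted effect of over 75% in size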
Numbers without * were called inactive; u = inconclusive; x = no result shown. Unless noted, calls follow the shape of the dose curve; as a rule, active = well fitted curve in the direction sought with a large enough effect; inconclusive = small, poorly fitted or top-dose-only effect, or another doubt; inactive = no such curve, though single readings can be large; an effect the other way counts as inactive or inconclusive.

SMILES	VDR inh	Vif-A3G inh	PLK1 PBD block	Vif-A3F inh	TSHR antag	VDR inh confirm	VDR FP	VDR bla reporter	VDR viability
O=[N+]([O-])/C=C/c1cn(Cc2ccc(F)cc2)c2ccccc12	20µM*	u	u	-10%	3	6.7*	u	21µM*	u
Cc1c(Br)c([N+](=O)[O-])nn1CCCC(=O)Nc1sc2c(c1C(N)=O)CCC(C)C2 (stereo not given)	-17%	-1%	-25%	-9%	15	x	x	x	x
O=C(C[n+]1csc2ccccc21)c1cccc([N+](=O)[O-])c1	x	4%	x	x	x	u	u	5%	22%
S=C(NCc1ccc(Cl)cc1)Nc1ccc(Cl)cc1Cl	-19%	-1%	-10%	1%	-10	x	x	x	x
c1ccc(CN2CCC(N3CCC(N4CCCCCC4)CC3)CC2)cc1	-4%	2%	-2%	-5%	3	x	x	x	x
O=C1/C(=C/c2cccnc2)CCC/C1=C\c1cccnc1	50µM*	u	-13%	5%	1	13*	20µM*	5.8µM*	15µM*
COCCn1c(SCc2nc3sc(C(=O)OC)c(C)c3c(=O)[nH]2)nc2ccccc21	2%	3%	0%	u	14	x	x	x	x
O=C(O)C1Cc2c([nH]c3ccccc23)C(c2coc3ccccc3c2=O)N1 (stereo not given)	-28%	x	x	x	x	x	x	x	x
C[C@]12C[C@H](O)CC(CO)(CO)C1[C@H](O)C[C@@]13CC4[C@@H](CC12)[C@@]4(C)C3 (stereo not given in full)	-5%	x	x	x	x	x	x	x	x
O=C(CN1CCN(Cc2ccccc2Cl)C1=O)NCc1ccccc1Cl	-1%	1%	x	1%	x	x	x	x	x
Cc1ccccc1CS(=O)(=O)c1nnc([C@H](Cc2ccccc2)NC(=O)OC(C)(C)C)o1	20µM*	-18%	7.5µM*	-4%	u	6*	3.5µM*	u	u
CC(C)(C)c1ccc(C(=O)CC(Sc2ccc(Cl)cc2)C(=O)O)cc1 (stereo not given)	10µM*	u	11µM*	-2%	-43	11*	3.2µM*	-29%	u
CC(C)(C)c1cc(=O)n(-c2ccccc2)[nH]1	10µM*	-18%	-8%	3%	19	8.9*	8.9µM*	-1%	3%
O=C(Oc1ccccc1/C=C\C(=O)c1cc2ccccc2o1)c1ccccc1	u	-3%	-11%	-20%	5	4*	u	u	-11%
COc1ccc(C(C2C(=O)CC(C)(C)CC2=O)C2C(=O)CC(C)(C)CC2=O)cc1COCC(F)(F)F	20µM*	1%	6.7µM*	3%	-6	6*	u	26%	11%
CCOc1cc(/C=C\c2[nH]c(=O)[nH]c(=O)c2[N+](=O)[O-])ccc1OC(C)CC (stereo not given)	11µM*	u	-20%	4%	-23	8.4*	175%	u	19%
Cc1ccc(CSC2=CS(=O)(=O)c3ccccc3N2)cc1	4%	0%	-9%	-1%	-11	x	x	x	x
O=[N+]([O-])c1ccc(/C=C2\CCC(C3=CCCC3)=C2N2CCOCC2)cc1	u	-1%	-19%	-9%	-3	u	u	u	-2%
NS(=O)(=O)c1ccc(NC(=S)N2CCN(Cc3ccc(Cl)c(Cl)c3)CC2)cc1	-2%	-1%	-12%	-3%	-8	x	x	x	x
O=C(COc1ccccc1/C=C\c1[nH]c(=O)[nH]c(=O)c1[N+](=O)[O-])Nc1ccccc1	20µM*	-2%	-12%	1%	-1	4.2*	u	0%	u
Cc1cccc(NC(c2ccc(O)cc2)c2ccc3ccc(C)nc3c2O)n1 (stereo not given)	45µM*	-26%	4.2µM*	-2%	-2	11*	u	26%	0%
CCc1nnc(NC(=O)c2nc(S(=O)(=O)Cc3ccccc3)ncc2Cl)s1	22µM*	-21%	-16%	2%	-27	7.5*	8.9µM*	13µM*	18µM*
O=C(/C=C/c1ccccc1)CC(O)(c1ccccc1)C(F)(F)F (stereo not given)	-88%	u	u	-1%	-12	x	x	x	x
NC(=O)COc1ccc(C(=O)/C=C2/C(=O)Nc3ccccc32)cc1	u	u	u	u	0	u	u	24%	19%
Cc1cccc(C(=O)Nc2ccc(C(=O)/C=C/c3ccncc3)cc2)c1	16µM*	-28%	-13%	10%	-32	7.5*	6.3µM*	u	u
SMILES	VDR inh	Vif-A3G inh	PLK1 PBD block	Vif-A3F inh	TSHR antag	VDR inh confirm	VDR FP	VDR bla reporter	VDR viability
Cc1cc(O)c(C(=O)/C=C/c2ccc(C(C)C)cc2)c(=O)o1	u	-12%	-15%	0%	-5	6.3*	u	u	7%
CCOC(=O)COc1ccc(Br)cc1/C=C\c1[nH]c(=O)[nH]c(=O)c1[N+](=O)[O-]	22µM*	u	-20%	-1%	-31	4.2*	3.2µM*	u	u
Cc1ccc(NC(=O)Cn2c(=O)n(CCCCC(=O)NCCc3ccc(Cl)cc3)c(=O)c3ccccc32)cc1	-6%	1%	x	-7%	x	x	x	x	x
CCCn1c(O)c(C=Nc2ccccc2)sc1=S	11%	-7%	-10%	u	-5	x	x	x	x
CCOC(=O)C1C(=O)NC(SCC(=O)Nc2nccs2)=C(C#N)C1c1ccccc1OCC (stereo not given)	35µM*	-13%	2.7µM*	-7%	1	12*	u	16%	u
Cc1ccc2[nH]c(=O)c(CN(CCO)Cc3nnnn3Cc3ccco3)cc2c1	-14%	-1%	x	x	x	x	x	x	x
COCCNC(=O)COc1ccc(OCCNC[C@H](O)COc2ccccc2)cc1	15%	x	x	x	x	x	x	x	x
Cc1ccc(O)c(NC(=O)CCS(=O)(=O)c2nc(-c3cccs3)cc(C(F)(F)F)n2)c1	20µM*	-21%	x	2%	x	4.5*	7.9µM*	u	u
CCOc1cc(/C=C2\CN(C)C/C(=C\c3ccc(O)c(OCC)c3)C2=O)ccc1O	u	u	-9%	-3%	-19	18*	u	2.9µM*	27µM*
